# Screening results (PubChem)
# FMDV inh – antivirals against foot and mouth disease virus; FMDV antiviral cell-based qHTS; Potency, µM (doses to about 57.9 µM), for the others: top-dose activity change, negative = inhibition, actives largely listed as inhibitors; hit rate 1.2% among 410,000; AID 1159524; calls by dose curve; tested in HEK293T cells; also: read-out not given here; nearly all actives have a fitted effect of over 45% in size
# HCV inh – HCV inhibition. Huh7.5.1 HCVcc-Cre infection, luciferase reporter, 44 h. Potency, µM (titrated, usually from 41.8 µM), for the others: top-dose activity change, negative = inhibition, hits mostly inhibitors. hit rate 3.4% among 340,000. AID 651820
#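 Cells (1,000/well) were plated 4 h before compound, then infected with HCVcc-Cre virus (~0.5 moi). After 44 h further culture, infection was read as luciferase luminescence following a 15 min substrate incubation at room temperature.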
# RE007 growth inh – less growth of the S. pombe RE007 Vpr strain. hit rate 0.21% among 360,000. Potency, µM (top dose mostly 92.2 µM), inactives show top-dose activity change, negative = less growth, actives largely listed as inhibitors. AID 651644. S. pombe RE007 Vpr strain, BacTiter-Glo ATP luminescence, 24 h; active = well fitted falling curve with a large enough effect; inconclusive = small, poorly fitted or top-dose-only effect; inactive = no such curve, though single readings can be large or run the other way; also: nearly all actives have a fitted effect of over 50% in size
#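 Fission yeast strain RE007, carrying one chromosomally integrated HIV-1 vpr copy, was seeded at OD 0.01 in PMG+AL medium with 23 nL pinned compound. After 24 h at 30 °C and 99% humidity, viability was read by BacTiter-Glo luminescence.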
# Sm TGR block – S. mansoni TGR enzyme inhibition. Potency, µM (series often up to 114 µM), for inactives: top-dose activity change, negative = inhibition, hits mostly inhibitors. hit rate 3% among 360,000. purified TGR, DTNB reduction, TNB absorbance 405 nm; also: nearly all actives have a fitted effect of over 60% in size
#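 TGR 20 nM + NADPH 100 uM (dispensed conc.), cpd preinc 15 min RT; start with NADPH (500 uM addition) then DTNB (15 mM addition). Kinetic TNB absorbance, 405 nm filter. Four-parameter Hill fit across titration.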
# LASV entry inh – Lassa virus entry inhibition | Lassa virus pseudotype entry inhibition, cell reporter | hit rate 1.2% among 300,000 | Potency, µM (highest dose often 37.9 µM), for the others: at the top dose activity change, negative = inhibition, hits mostly inhibitors; calls by dose curve; tested in HEK293 cells; also: nearly all actives have a fitted effect of over 50% in size
# MARV entry inh – inhibitors of Marburg virus binding or cell entry; Potency, µM (doses to about 37.8 µM), for the others: at the highest dose activity change, negative = inhibition, actives largely listed as inhibitors; Marburg virus pseudotyped entry inhibition, cell reporter; AID 540276; hit rate 1.8% among 300,000; calls by dose curve; tested in HEK293 cells
# * = called active by the depositor; ? = inconclusive; · = no result shown; ! = a repeat was not active; [ ] = dose if it differs, or a comment. Most compounds without a hit are left out; they make up all but 7.2% or so of the library. Unless noted, calls follow the shape of the dose curve; as a rule, active = well fitted curve in the direction sought with a large enough effect; inconclusive = small, poorly fitted or top-dose-only effect, or another doubt; inactive = no such curve, though single readings can be large; an effect the other way counts as inactive or inconclusive. % is scaled to controls: 0 for no effect and ±100 for the full control effect; potency is read from the fitted curve at half-maximal effect.
SMILES,FMDV inh,HCV inh,RE007 growth inh,Sm TGR block,LASV entry inh,MARV entry inh
Cc1sc(NC(=O)c2ccco2)nc1-c1ccc2c(c1)CC(C)N2C(=O)C1CC1 (configuration not stated),14µM*,5µM*,9%,-34%,9.2µM*,10µM*
COc1ccccc1NS(=O)(=O)c1cc(NC(=O)Cc2n[nH]c(=O)c3ccccc23)ccc1Cl,?,3.2µM*,-6%,·,?,?
O=C(COc1ccccc1F)Nc1nnc(SCc2cc(=O)c3ccccc3[nH]2)s1,-29%,·,·,-2%,17%[46.1 µM],·
Nc1c(C(=O)N/N=C/c2ccc(Cl)cc2)cnn1-c1ccccc1,16%,4%,14%,10%,?,-19%
COc1cc(C(=O)NC(=S)N(CCc2ccccc2)CCc2ccccc2)cc(OC)c1OC,0%,?,·,-1%,?,3.2µM*
O=C(CSc1nc(-c2ccccc2)nc2c1Cc1ccccc1O2)N1CCCCC1,-24%,·,·,5%,-13%[46.1 µM],1%[46.1 µM]
COC(=O)C[C@H](NC(=O)[C@H](C)NC(=O)[C@@H](NC(=O)OCc1ccccc1)C(C)C)C(=O)CF,-11%,·,·,·,·,·
O[C@H]1CN(CC2CCCCC2)[C@@H](c2ccc(Cl)cc2)C[C@H]1n1cc(C2CC2)nn1,·,·,·,·,10µM*,·
O=C(COC(=O)Cc1ccc(Br)cc1)NCC1CCCCC1,-14%,18%,22%,1%,25%[46.1 µM],5%[46.1 µM]
Cc1ccc(C)c2sc(N3CCN(C(=O)c4ccc([N+](=O)[O-])o4)CC3)nc12,?,?,-10%,-16%,?,13µM*
Clc1ccc(Cn2cc(/C=N/n3cnnc3)c3ccccc32)cc1,?,10µM*,12%,-12%,?,-24%
COc1cccc(C2NC(=O)NC(O)(C(F)(F)F)C2C(=O)c2cccnc2)c1OC (configuration not stated),0%,-22%,-10%,22µM*,5%,4%
CCCN(CCC)CCCNC(=S)Nc1ccc2nc(N3CCN(C)CC3)cc(C)c2c1,-3%,13µM*,-2%,-34%,·,·
Oc1c(Br)cc(Cl)cc1C=Nc1ccc(N2CCOCC2)cc1,-21%,15%,-7%,6%,?,57%[46.1 µM]
O=C1CC(CC(=O)N2CC3CCCC2C3)(c2cccc(F)c2)C(=O)N1Cc1cccnc1 (configuration not stated),14%,·,·,·,·,·
Cc1cc(C)c2nc(N3CCCC(C(=O)NCc4ccccc4F)C3)sc2c1 (configuration not stated),-4%,·,·,5%,·,8%[46.1 µM]
CC(C)Cc1ccc(CN2CCCC(NC(=O)CCN3CCCCC3=O)C2)cc1 (configuration not stated),-8%,-29%,8%,3%,·,·
CCN(CC)S(=O)(=O)c1cccc(C(=O)N/N=C(\C)c2ccc(O)cc2O)c1,-7%,8.9µM*,-20%,-1%,?,7.9µM*
CCc1nc2ccccc2c(C(=O)OCC(=O)NCc2ccco2)c1C,-19%,?,27%,35µM*,17%,?
C=CCN=c1scc(-c2ccc(F)cc2)n1/N=C/c1ccccn1,0%,?,-16%,-15%,?,?
CCOC(=O)C1CCN(S(=O)(=O)c2c(Cl)ccc3nonc23)CC1,·,·,·,0.89µM*,·,·
Brc1ccc(OCc2ccccc2)c(CNCc2ccncc2)c1,?,10µM*,-16%,-2%,?,-23%
CCn1c2ccccc2c2cc(C#N)c(N)nc21,-6%,13µM*,-15%,·,·,·
C=CCn1c(SCC(=O)c2cc(C)n(C(C)COC)c2C)nc2sc(C)c(C)c2c1=O (configuration not stated),?,10µM*,-13%,3%,9.2µM*,-10%
CCc1nn(CC(=O)NC(C)CC)c(=O)c2cc3c(OC)cccc3n12 (configuration not stated),-14%,·,·,1%,·,1%[46.1 µM]
SMILES,FMDV inh,HCV inh,RE007 growth inh,Sm TGR block,LASV entry inh,MARV entry inh
CCOC(=O)c1c(C)nc2c(c(SC)nn2-c2ccccc2)c1N,-8%,10µM*,-2%,6%,6%,?
CN(C)CCNC(=O)c1csc(Nc2cccc3ccccc23)n1,6%,-18%,-6%,-1%,?,10µM*
O=C(N/N=C/c1cccnc1)c1cccc(Br)c1,27%,18%,-2%,-2%,·,·
Cc1ccc2c(c1)N(C(=O)CCC(=O)NCc1cccs1)CCO2,-3%,·,·,-6%,-5%[46.1 µM],-5%[46.1 µM]
CC(=O)c1ccc(NC(=O)CCc2c(C)nc3cc(-c4ccc(Cl)cc4)nn3c2C)cc1,?,·,·,-3%,7%[46.1 µM],-3%[46.1 µM]
COc1ccc(NC(=O)Cc2cccs2)cc1S(=O)(=O)N1CCCCC1,21%,-5%,5%,·,1µM*,-24%
COc1cccc(/C=C/c2onc(C)c2S(=O)(=O)N2CCC(C(=O)N3CCC(C)CC3)CC2)c1,-15%,·,·,13%,?,·
CC(NC1=CC(=O)c2cccnc2C1=O)C(O)c1ccccc1 (configuration not stated),28µM*,?,1%,·,?,11µM*
O=c1cc(-c2ccc(O)c(O)c2)oc2cc(O)cc(O)c12,19%,-3%[8.37 µM],-9%,-15%,·,·
O=S(=O)(NCCc1ccc(F)cc1)c1ccccc1Br,·,·,·,·,-10%[46.1 µM],·
CCOC(=O)C1=C(C)N=C2S[C@H](C)C(=O)N2[C@@H]1c1ccc(OC(C)=O)c(OC)c1,·,·,·,·,·,-13%
Cc1csc2nc(-c3cccc(NC(=O)c4ccc(S(N)(=O)=O)cc4)c3)cn12,24%,·,·,-1%,13%[46.1 µM],·
O=C(NC(CC1=CCCCC1)c1ccccc1)C(F)(F)F (configuration not stated),·,·,·,·,?,59%[14.2 µM]
O=C(c1cnn2c(C(F)(F)F)cc(-c3ccccc3)nc12)N1CCCCC1c1cccnc1 (configuration not stated),-29%,-15%,0%,·,1%,?
COc1cc(Nc2ccccc2Cl)c([N+](=O)[O-])nc1[N+](=O)[O-],?,?,15%,40µM*,?,?
CC(/C=N/n1cnnc1)=C\c1ccco1,7%,8%,-1%,35µM*,-1%,10%
COc1ccccc1-c1noc(-c2ccc(N3CCC(C)CC3)c([N+](=O)[O-])c2)n1,21%,·,·,5%,8%[46.1 µM],-24%[46.1 µM]
CCCCCc1c(-c2ccccc2F)ncn1CCc1ccccc1OC,32µM*,·,-18%,·,·,·
Cc1onc(-c2c(Cl)cccc2Cl)c1C(=O)N[C@@H]1C(=O)N2[C@@H]1SC(C)(C)[C@@H]2C(=O)O,-11%,0.5µM*!,5%[18.4 µM],-13%,·,·
CCCCC(=O)Nc1nnc(SCc2cc(=O)n3cc(C)ccc3n2)s1,-11%,·,·,-2%,19%[46.1 µM],·
